# Source: PubChem (National Center for Advancing Translational Sciences (NCATS))
# Cycloheximide cs: affects cycloheximide protein synthesis inhibition readout, counter-screen; AID 2314; cell reporter, cycloheximide protein synthesis inhibition counterscreen; max response, %; 300,000 compounds, 12% hits; in the data active = max response mostly above about 13%, no sharp cut-off; inactive = mostly below about 14%; also: read at 38.3 µM for the half of the compounds with a filed dose; 0% is about no effect
# Shiga toxin inh: Shiga toxin inhibition; Vero cells, Shiga toxin protein synthesis inhibition reporter; inhibition, % at 38.7 µM; 290,000 compounds, 9.2% hits; AID 2315; in the data active = inhibition mostly above about 28%, no sharp cut-off; inactive = mostly below about 43%; also: 0% is about no effect
# FBPA Giardia inh: Giardia lamblia aldolase inhibition; A8B2U2; purified Giardia FBPA; Potency, µM (doses to about 59.6 µM), for inactives: at the highest dose activity, negative = inhibition, actives largely listed as inhibitors; 290,000 compounds, 0.71% hits; also: potency is read from the fitted curve at half-maximal effect; % is scaled to controls: 0 for no effect and ±100 for the full control effect; nearly all actives have a fitted effect of over 55% in size
# Target sequence (A8B2U2 whole entry, looked up): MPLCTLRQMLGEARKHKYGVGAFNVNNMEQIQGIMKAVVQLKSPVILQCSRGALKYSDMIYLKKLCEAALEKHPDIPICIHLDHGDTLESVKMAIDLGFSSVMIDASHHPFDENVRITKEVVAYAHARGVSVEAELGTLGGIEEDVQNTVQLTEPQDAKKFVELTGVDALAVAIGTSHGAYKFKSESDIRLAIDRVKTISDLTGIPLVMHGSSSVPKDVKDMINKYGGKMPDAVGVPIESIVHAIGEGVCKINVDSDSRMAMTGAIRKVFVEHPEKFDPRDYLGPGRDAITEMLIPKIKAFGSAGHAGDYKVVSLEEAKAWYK
#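 40 nM FBPA preincubated 10 min at RT with compound (up to 57.5 uM final), then substrate plus GAPDH/TPI/NAD/arsenate coupling and diaphorase/resazurin added. Fluorescence read after 20 min at RT, 525/598 nm.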
# Pf growth 48h: inhibits P. falciparum growth in the first generation, 48 h; P. falciparum luciferase growth in erythrocytes, 48 h; Potency, µM (top dose mostly 28.7 µM), without a hit: at the top dose activity change, negative = inhibition, most hits filed as inhibitors; 310,000 compounds, 5.9% hits; AID 504832; also: potency is read from the fitted curve at half-maximal effect; % is scaled to controls: 0 for no effect and ±100 for the full control effect
#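 Luciferase-expressing P. falciparum in infected erythrocytes (2% hematocrit, 0.1% parasitemia final) in RPMI 1640/0.5% Albumax were exposed to compound for 48 hours at 37 C, 5% CO2; growth read as luminescence.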
# NS1 function inh: influenza NS1 inhibition; Potency, µM (series often up to 46.1 µM), without a hit: at the highest dose activity, positive = more growth; 270,000 compounds, 0.4% hits; AID 2326; calls by dose curve; also: potency is read from the fitted curve at half-maximal effect; actives are rising curves; nearly all actives have a fitted effect of over 50% in size
#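 Recovery from NS1-induced slow growth read by OD600 in budding yeast switched to galactose assay medium (pH 6.0, -URA) at 1:100 dilution. Compound 23 nl per well; the matching strain lacking NS1 serves as control.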
# Pf growth 96h: P. falciparum growth inhibition at 96 hour, primary screen for plastid delayed-death inhibitors; AID 504834; P. falciparum luciferase reporter growth, 96 h; 320,000 compounds, 6.9% hits; Potency, µM (doses to about 28.7 µM), without a hit: top-dose activity change, negative = inhibition, most hits filed as inhibitors; also: potency is read from the fitted curve at half-maximal effect; % is scaled to controls: 0 for no effect and ±100 for the full control effect
#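 Two parasite generations (96 h, 37 C, 5% CO2) of compound exposure in infected erythrocytes (0.05% parasitemia, 2% hematocrit). Luciferase-reporter P. falciparum; decreased luminescence indicates inhibited growth, aimed at apicoplast-acting delayed death.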
# * hit, by the source's call; ? = inconclusive; . = no result shown; ! = not active in a repeat; [ ] = another dose, or the depositor's remark. An excerpt weighted towards active compounds, which were near 21% of everything screened. Unless noted, calls follow the shape of the dose curve; as a rule, active = well fitted curve in the direction sought with a large enough effect; inconclusive = small, poorly fitted or top-dose-only effect, or another doubt; inactive = no such curve, though single readings can be large; an effect the other way counts as inactive or inconclusive.
SMILES,Cycloheximide cs,Shiga toxin inh,FBPA Giardia inh,Pf growth 48h,NS1 function inh,Pf growth 96h
CCOC(=O)C(=O)Nc1cc(C)on1,72*,80*,5%,170%,5%,-3%
Cc1ccc(C(=O)NC(O)C(Cl)Cl)cc1 (centres undefined),-5,-6,3%,-3%,10%,6%
Cc1ccc2nc(-c3cccc(NC(=O)c4ccc5c(c4)OCCO5)c3)oc2c1,20*,34,2%,138%,-3%,6%
O=C(O)c1ccccc1C(=O)c1ccc(N2CCCC2)c([N+](=O)[O-])c1,-2,1,23%,-6%[1.15 µM],6%,12µM*
CS(=O)(=O)n1nc(-c2ccc(Cl)cc2)nc1N,20*,20*,-1%,51%,1%,-4%
CCCC(=O)NC(=S)Nc1sc2c(c1C(N)=O)CCC2,17,65,?,44%,12%,50%
Nn1c(-c2ccccc2)nc2cc(Cl)ccc2c1=O,1,-7,17%,45%,-9%,0%
Cc1ccc2oc(=O)c3cc(C(=O)N4CCN(C)CC4)sc3c2c1,1,-5,0%,23%,0%,22%
CC(=O)N1CCc2c(sc(NC(=O)CS(=O)(=O)c3ccc(F)cc3)c2C(N)=O)C1,.,.,.,0%,.,14%
CCOc1ccc(NC(=O)CN2C(=O)CSC(C)C2=O)cc1 (centres undefined),41*,113*,0%,3%,.,32%
COc1ccc(-c2cc3nc(C)cc(N)n3n2)cc1,15*,73,-6%,139%,-32%,122%
CC(C)CC(=O)Nc1ccc2c(c1)oc1ccccc12,45*,167*,-3%,363%,-37%,115%
CCc1ccc(OCC(=O)Nc2ccc(-c3nc4ccccc4o3)c(O)c2)cc1,9,40,6%,51%,10%,?
CCOC(=O)N1CCN(S(=O)(=O)c2ccc(F)c(C(=O)Nc3cc(C)cc(C)c3)c2)CC1,-1,9,-6%,8.3µM*,-34%,?
COc1ccc(OCCC(=O)Nc2ccccc2)cc1,17*,26*,-6%,26%,6%,6%
CCCn1c(N)c(N(CCOC)C(=O)c2cc3ccccc3cc2OC)c(=O)[nH]c1=O,.,.,.,-15%,.,-10%
COc1cc(/C=C/c2cc[n+](C)cc2)ccc1OCC(=O)Nc1ccc(Cl)c(Cl)c1,4,28,.,?,-6%,-20%
COC(=O)C(Cc1ccccc1)NC(=O)c1ccc(NS(=O)(=O)c2ccc3[nH]c(=O)[nH]c3c2)cc1 (centres undefined),.,.,.,-14%,.,?
COc1ccccc1Nc1nnc(SCC(=O)NC2CCCC2)s1,.,.,.,12µM*,.,9.3µM*
Cc1nn(-c2ccccc2)cc1/C=N/NS(=O)(=O)c1ccccc1,16,-21,-1%,30%,-26%,40%
O=C(NCc1ccccc1)C(=O)NCC(c1ccco1)N1CCOCC1 (centres undefined),-3,-13,6%,0%,3%,42%
CCCCS(=O)(=O)N1C2=NC(C(=O)OC)=C(C(=O)OC)[C@@H]3N(C)c4ccc(OC)cc4[C@]23C[C@H]1C(=O)OC,7,-4,2%[12.9 µM],10µM*,-11%,?
COc1ccc(N(C)S(=O)(=O)c2cccc(C(=O)Nc3cc(OC)ccc3OC)c2)cc1,-4,-9,-2%,?,.,?
O=C(COC(=O)CC1SC(N2CCCC2)=NC1=O)Nc1c(F)c(F)c(F)c(F)c1F (centres undefined),.,.,.,-22%,.,-8%
O=C(N=C1SC2CS(=O)(=O)CC2N1c1ccc(OC(F)(F)F)cc1)C1CC1 (centres undefined),13,17,.,-14%,-1%,8%
Cc1ccc(-c2cc(=O)c3cc(C)ccc3[nH]2)cc1,43*!,59*!,0%[89.2 µM],-6%,6%,?
CC(NC(=O)C1CCN(C(=O)[C@@H]2Cc3ccccc3CN2)CC1)c1ccccc1 (some centres undefined),-2,-8,?,2%,-12%,1%
